The structures appear in SMILES notation. The whole screen tested about 4,000 compounds, of which about 350 (8.8%) were called active.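 The calls were made as follows: active = calcium fluorescence ratio at least three times the spread of buffer wells, meaning a non-specific response in parental cells; inactive = the rest.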 Not all results are given here.

We go through 71 molecules from PubChem BioAssay AID624115 (Johns Hopkins Ion Channel Center, 2012).

The assay in a line: nonspecific Ca2+ signal without MrgX1 expression – cell-based, Fluo-4 calcium flux, duplicate, agonist mode, counter-screen for MrgX1 agonist project, primary screen (AID 624115). Particulars: parental HEK293, Fluo-4 calcium fluorescence (FDSS), at 10 µM; hits give high values. Background: A change in cytosolic calcium serves as a functional read-out for many receptors and channels.
For `CCCCC(=O)Nc1ccc2c(c1)C(=O)NC2=O`, the fluorescence ratio F(max-min)/F0 result was “inactive”.

`COc1ccc(-n2c(SCC(=O)NCc3ccco3)nnc2-c2c[nH]c3ccccc23)cc1`: the fluorescence ratio F(max-min)/F0 result was “inactive”.

On to `c1ccc(-c2[nH]ncc2-c2nc3ccccc3[nH]2)cc1`, for which the fluorescence ratio F(max-min)/F0 entry is “inactive”.

`CCCCOC(=O)CNc1nnc(SCC(=O)OCC)[nH]c1=O`: the fluorescence ratio F(max-min)/F0 entry was “inactive”.

With `COc1ccc(OC)c(Nc2nc3ccccc3n3cnnc23)c1`, the fluorescence ratio F(max-min)/F0 entry was “inactive”.

`CCOc1ccccc1C1CC(c2ccc(Cl)cc2)Nc2nc(N)nn21` (stereo unspecified): the fluorescence ratio F(max-min)/F0 entry is “inactive”.

In the case of `COc1cc2c(cc1O)C(SC)=NC(C)(C)C2`, the fluorescence ratio F(max-min)/F0 entry is “inactive”.

As to `CCN(C(=O)CSc1nnc2ccccn12)C1CCS(=O)(=O)C1` (stereo unspecified), the fluorescence ratio F(max-min)/F0 result is “inactive”.

Consider `CN1/C(=C\C=C2\N=C(c3ccc(F)cc3)OC2=O)C(C)(C)c2ccccc21`, for which the fluorescence ratio F(max-min)/F0 entry is “inactive”.

Turning to `CCOC(=O)c1cn(Cc2cccc(C)c2)nn1`, the fluorescence ratio F(max-min)/F0 result was “inactive”.

With `CC1CCCCN1S(=O)(=O)c1ccc(C(=O)Nc2nnc(-c3cccs3)o2)cc1` (stereo unspecified), the fluorescence ratio F(max-min)/F0 result is “inactive”.

For the molecule `O=C(CSc1c2c(nc3ccc(Cl)cc13)CCCC2)NCc1ccco1`, the fluorescence ratio F(max-min)/F0 result was “inactive”.

For `COC(=O)Cc1cc(=O)n(-c2nc3ccccc3s2)[nH]1`, the fluorescence ratio F(max-min)/F0 entry was “inactive”.

In the case of `C=CCOc1cccc(C2C(C(=O)c3ccc(C)o3)=C(O)C(=O)N2c2nnc(C)s2)c1` (stereo unspecified), the fluorescence ratio F(max-min)/F0 result was “inactive”.

With `Cc1ccc2nc(Nc3ccccc3)cc(C)c2c1`, the fluorescence ratio F(max-min)/F0 entry was “inactive”.

`Cc1ccc2nc(-c3ccc(NC(=O)c4cccnc4)cc3)oc2c1`: the fluorescence ratio F(max-min)/F0 entry was “inactive”.

As for `Cc1nn(-c2ccccc2)c(C)c1NC(=O)COc1ccc(Cl)cc1Cl`, the fluorescence ratio F(max-min)/F0 entry is “inactive”.

For the molecule `COc1cc(CCC(=O)Nc2ccncc2Cl)cc(OC)c1OC`, the fluorescence ratio F(max-min)/F0 result was “inactive”.

For `O=C1CCCN1CCCNC(=S)Nc1ccc(F)c(Cl)c1`, the fluorescence ratio F(max-min)/F0 result is “inactive”.

For the molecule `COc1ccc(Cc2nc(-c3ccccn3)no2)cc1OC`, the fluorescence ratio F(max-min)/F0 entry was “inactive”.

As for `O=C(Nc1ccccc1N1CCCCC1)c1ccc2nccnc2c1`, the fluorescence ratio F(max-min)/F0 result is “inactive”.

For `COc1ccc2c(c1)OC(O)(C(F)(F)C(F)F)CC2=O` (stereo unspecified), the fluorescence ratio F(max-min)/F0 was 87.4 (active).

`CC(C)(C)n1c(=O)[nH]c2c(c1=O)CCC2`: the fluorescence ratio F(max-min)/F0 entry was “inactive”.

In the case of `CCOc1ccc(NC(=O)CCNC(=O)c2ccc(Br)cc2)cc1`, the fluorescence ratio F(max-min)/F0 entry is “inactive”.

For `COc1cc(C2/C(=C(\O)c3ccc4c(c3)CC(C)O4)C(=O)C(=O)N2Cc2ccco2)ccc1O` (stereo unspecified), the fluorescence ratio F(max-min)/F0 entry is “inactive”.

Consider `CCCc1nc2c(c(=O)c3ccccc3n2C)c(=O)n1C1CCCCCC1`, for which the fluorescence ratio F(max-min)/F0 result is “inactive”.

With `CCC1CCCCN1CCNC(=O)c1[nH]c(C)c(C(C)=O)c1C` (stereo unspecified), the fluorescence ratio F(max-min)/F0 result was “inactive”.

For `COCC(C)NC(=O)c1ccc(Cl)c(Cl)c1` (stereo unspecified), the fluorescence ratio F(max-min)/F0 result is “inactive”.

`C(=N\n1cnnc1)/c1cccnc1`: the fluorescence ratio F(max-min)/F0 entry was “inactive”.

`COC(=O)Cn1c(O)c(N=NC(=O)OC)c2ccccc21`: the fluorescence ratio F(max-min)/F0 entry is “inactive”.

Consider `CCS(=O)(=O)c1ccc2c(c1)N(S(=O)(=O)c1ccccc1)CC(C(=O)O)O2` (stereo unspecified), for which the fluorescence ratio F(max-min)/F0 result was “inactive”.

In the case of `CCSc1nsc(NC(=O)Nc2cccc(C(C)=O)c2)n1`, the fluorescence ratio F(max-min)/F0 entry was “inactive”.

Consider `O=C(O)CSC(NC(=O)c1cccnc1)(C(F)(F)F)C(F)(F)F`, for which the fluorescence ratio F(max-min)/F0 result was “inactive”.

In the case of `CCCc1[nH]nc2c1C(c1ccc(Br)s1)C(C#N)=C(N)O2` (stereo unspecified), the fluorescence ratio F(max-min)/F0 entry was “inactive”.

For `Nc1cc(OC(=O)c2ccccc2Br)nn1S(=O)(=O)c1ccccc1`, the fluorescence ratio F(max-min)/F0 entry is “inactive”.

For the molecule `CCN(CC)CC(=O)Nc1nn(-c2ccccc2)nc1C(N)=O`, the fluorescence ratio F(max-min)/F0 entry was “inactive”.

As for `O=C(CSc1nncn1-c1cccnc1)N1CCOCC1`, the fluorescence ratio F(max-min)/F0 entry was “inactive”.

In the case of `Cc1[nH][nH]c(=O)c1C(c1ccc(-c2ccc(Cl)cc2)o1)c1c(C)[nH][nH]c1=O`, the fluorescence ratio F(max-min)/F0 was 48.2 (active).

Turning to `COc1cccc(CCNC(=O)COc2cccc3c2OC(C)(C)C3)c1`, the fluorescence ratio F(max-min)/F0 result was “inactive”.

Consider `O=C(c1cccs1)C1C(c2ccc(Br)cc2)NC(=S)NC1(O)C(F)(F)F` (stereo unspecified), for which the fluorescence ratio F(max-min)/F0 result is “inactive”.

`Cc1ccc(Cc2cnc(N)s2)o1`: the fluorescence ratio F(max-min)/F0 result was “inactive”.

In the case of `O=c1c2cc(Br)ccc2nc(-c2cccc(Cl)c2)n1O`, the fluorescence ratio F(max-min)/F0 was 90.3 (active).

On to `CCc1nnc(NC(=O)CSc2nc3c(c(=O)n2-c2ccccc2OC)SCC3)s1`, for which the fluorescence ratio F(max-min)/F0 entry was “inactive”.

Take `OCc1ccc(OCCCOc2cccc3cccnc23)cc1`: the fluorescence ratio F(max-min)/F0 entry was “inactive”.

For the molecule `CCOC(=O)c1c(NC(=O)CNC2CCCc3ccccc32)sc(C(N)=O)c1C` (stereo unspecified), the fluorescence ratio F(max-min)/F0 entry was “inactive”.

As for `O=C(c1ccc(OC2CCN(C(=O)c3cccnc3)CC2)cc1)N1CCCCCC1`, the fluorescence ratio F(max-min)/F0 entry was “inactive”.

As for `Cc1cc(C)n(CCNC(=O)CC2C(=O)NCCN2Cc2ccc(C)o2)n1` (stereo unspecified), the fluorescence ratio F(max-min)/F0 result was “inactive”.

`Clc1ccc(C=NC23CN4CN(CN(C4)C2)C3)cc1`: the fluorescence ratio F(max-min)/F0 result is “inactive”.

Regarding `COc1ccccc1Oc1nc(-c2cccnc2)nc2ccccc12`, the fluorescence ratio F(max-min)/F0 entry is “inactive”.

Consider `Cc1ccc(Nc2nc(-c3ccc(O)cc3O)cs2)nc1`, for which the fluorescence ratio F(max-min)/F0 entry was “inactive”.

For `CCOC(=O)Nc1ccc2c(c1)N(C(=O)CCN1CCN(CCO)CC1)c1ccccc1CC2`, the fluorescence ratio F(max-min)/F0 entry is “inactive”.

Take `CCOC(=O)N1CCN(C(=O)COCc2cc(-c3ccc4c(c3)OCO4)on2)CC1`: the fluorescence ratio F(max-min)/F0 result was “inactive”.

As for `COc1cc(C(F)(F)F)nc2c(Br)c(C(C)(C)C)nn12`, the fluorescence ratio F(max-min)/F0 entry is “inactive”.

As to `COc1cccc(CNC(=O)C2CCN(S(=O)(=O)c3cccc4cccnc34)CC2)c1`, the fluorescence ratio F(max-min)/F0 entry was “inactive”.

For the molecule `COc1ccc(C(=O)NC(=S)NC2CCCCC2)cc1`, the fluorescence ratio F(max-min)/F0 entry is “inactive”.

Turning to `OCCn1c(-c2ccccc2)csc1=Nc1ccccc1`, the fluorescence ratio F(max-min)/F0 entry was “inactive”.

In the case of `Cc1ccc(NC2(C#N)C(=O)Nc3ccccc32)cc1` (stereo unspecified), the fluorescence ratio F(max-min)/F0 result is “inactive”.

As for `O=C(c1ccc(O)cc1)c1ccc(C(=O)O)c(C(=O)O)c1`, the fluorescence ratio F(max-min)/F0 result was “inactive”.

As for `CCOC(=O)c1[nH]c2ccc(C)cc2c1N=C(C)N(C)C`, the fluorescence ratio F(max-min)/F0 is 46.4 (active).

Turning to `CC(C)CNc1ncnc2c1cnn2Cc1ccc(Cl)cc1`, the fluorescence ratio F(max-min)/F0 result was “inactive”.

Consider `O=C(Cc1nc2ccccc2[nH]c1=O)c1ccc(Cl)cc1`, for which the fluorescence ratio F(max-min)/F0 entry was “inactive”.

On to `O=C(Nc1ccccc1N1CCOCC1)c1csc2c1CCCC2`, for which the fluorescence ratio F(max-min)/F0 entry was “inactive”.

For `CC1(C)CC2CC(C)(CN2c2ncnc3ccc(Br)cc23)C1` (stereo unspecified), the fluorescence ratio F(max-min)/F0 entry is “inactive”.

Consider `Cc1ccc(C(C(=O)NC2CCCCC2)N(C(=O)c2csnn2)C2CC2)o1` (stereo unspecified), for which the fluorescence ratio F(max-min)/F0 result was “inactive”.

Regarding `C=CCNC(=O)c1csc(-c2ccccc2)n1`, the fluorescence ratio F(max-min)/F0 result was “inactive”.

For `Cc1cc(Br)ccc1NC(=O)c1cnc(N2CCN(c3ccccn3)CC2)c2ccccc12`, the fluorescence ratio F(max-min)/F0 result is “inactive”.

With `CCOC(=O)C1=C(O)CSC1=Nc1cccc(Cl)c1`, the fluorescence ratio F(max-min)/F0 entry is “inactive”.

As to `Cc1cc2ncn(CCCCOc3ccccc3)c2cc1C`, the fluorescence ratio F(max-min)/F0 entry was “inactive”.

Take `COc1ccc([N+](=O)[O-])cc1NC(=O)COC(=O)/C=C/c1ccco1`: the fluorescence ratio F(max-min)/F0 entry was “inactive”.

Turning to `FC(F)(F)c1cc(-c2cccs2)nc(NCc2ccco2)n1`, the fluorescence ratio F(max-min)/F0 result was “inactive”.

`CN(CC(=O)Nc1ccccc1Cl)C(=O)COc1cccc2c1OC(C)(C)C2`: the fluorescence ratio F(max-min)/F0 result is “inactive”.
